A selection: hits, their analogues and other compounds. The true share with any hit is near 0.71%.
Coupling enz – inhibits coupling enzyme system, counter-screen for aldolase hits. activity change, negative = inhibition, % at 58.2 µM, hits read low. 290,000 tested, 0.67% active. coupling enzyme system counterscreen, AmpLite Red fluorescence. AID 2472; in the data active = activity change below about -30%
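Activity here indicates interference with the coupling reaction, not aldolase inhibition. Compounds at 57.5 uM final met coupling enzymes for 10 min at RT; substrate and AmpLite Red detection followed, with a 525/598 nm fluorescence read after 20 min.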
Eya2 phos inh – blocks the phosphatase activity of human Eya2; O00167; 330,000 tested, 0.006% active; Potency, µM (titrated, usually from 76.9 µM), for inactives: at the highest dose activity, negative = inhibition, most hits filed as inhibitors; recombinant Eya2, OMFP fluorescence dephosphorylation (OMFP is methylfluorescein phosphate); also: potency is read from the fitted curve at half-maximal effect
Target sequence (O00167 whole entry, looked up): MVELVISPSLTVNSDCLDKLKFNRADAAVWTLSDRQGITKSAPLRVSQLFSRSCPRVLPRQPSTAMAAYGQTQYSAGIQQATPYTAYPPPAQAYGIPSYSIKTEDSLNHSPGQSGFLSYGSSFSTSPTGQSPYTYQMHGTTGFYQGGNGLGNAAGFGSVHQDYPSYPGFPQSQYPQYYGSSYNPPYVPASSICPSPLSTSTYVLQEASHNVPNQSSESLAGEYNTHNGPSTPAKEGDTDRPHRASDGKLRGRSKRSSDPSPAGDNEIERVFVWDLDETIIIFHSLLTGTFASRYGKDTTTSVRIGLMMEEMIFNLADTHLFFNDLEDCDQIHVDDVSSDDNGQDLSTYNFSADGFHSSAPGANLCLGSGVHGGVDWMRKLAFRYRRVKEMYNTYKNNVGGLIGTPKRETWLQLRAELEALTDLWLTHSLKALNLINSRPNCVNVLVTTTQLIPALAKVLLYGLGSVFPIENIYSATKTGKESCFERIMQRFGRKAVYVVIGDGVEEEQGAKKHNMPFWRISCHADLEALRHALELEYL
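Eya2 (0.2 uM) preincubated 10 min at ambient with compound, then OMFP substrate added at 50 uM; 10 min reaction in 50 mM HEPES pH 7.5, 50 mM NaCl, 5 uM MgCl2, 0.05% BSA, 1 mM DTT. Fluorescence read at Ex 485/Em 525 nm.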
USP1 inh – USP1/UAF1 (human) deubiquitinase inhibition | O94782 | recombinant USP1/UAF1, Ub-Rhodamine cleavage fluorescence | Potency, µM (top dose mostly 57.1 µM), for the others: top-dose activity change, negative = inhibition, actives largely listed as inhibitors | 390,000 tested, 0.23% active; also: potency is read from the fitted curve at half-maximal effect; nearly all actives have a fitted effect of over 60% in size
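USP1/UAF1 complex (1 nM) preincubated 15 min at room temperature with compound, then Ub-Rho substrate (150 nM final) added. Kinetic fluorescence at 480/540 nm over 6 reads at 60 s intervals; 50 mM HEPES pH 7.8, 0.5 mM EDTA, 0.1 mg/ml BSA, 1 mM TCEP, 0.01% Tween-20.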
USP2a inh – inhibitors of human ubiquitin-specific protease USP2a; USP2 core, Ub-CHOP2 coupled fluorogenic reporter, 485/531; Potency, µM (titrated, usually from 38.3 µM), for inactives: at the highest dose activity change, negative = inhibition, usual class: inhibitors; 330,000 tested, 0.01% active; AID 463254;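 also: potency is read from the fitted curve at half-maximal effect; plate controls were DMSO wells for no effect and full inhibition by NEM control for full effect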
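Deubiquitinase activity read as fluorescence (485/531 nm) after Ub-CHOP2 cleavage activates the enterokinase reporter on its substrate; USP2 core 10nM, Ub-CHOP2 and substrate 25nM each, 30min compound preincubation then 60min RT; data normalized to NEM, curves fitted.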
PI4K2A inh – inhibitors of human PI4K2A | 420,000 tested, 0.13% active | activity change, negative = inhibition, % at 76.9 µM | Q9BTU6 | purified PI4K2A, ADP-Glo luminescence, 1 h; hits give low values; in the data active = activity change below about -50%; inconclusive = mostly about -30% to -49%;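 also: -100% = wells without enzyme as full effect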
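In this quantitative HTS, ADP production by PI4K2A was quantified luminescently after 1 h at ambient temperature; 100 microM adenosine served as plate-quality control.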
GALK inhibitor – blocks human galactokinase activity. 270,000 tested, 0.007% active. Potency, µM (titrated, usually from 57.5 µM), without a hit: at the highest dose activity change, negative = inhibition, usual class: inhibitors. Purified GALK, Kinase-Glo residual ATP luminescence. P51570; also: potency is read from the fitted curve at half-maximal effect
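GALK at 5 nM final was combined with compound, 35 uM ATP and 100 uM galactose in HEPES pH8.0 with MgCl2 and DTT. The reaction ran one hour at room temperature before luminescent ATP detection.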
Numbers without * were called inactive. Unless noted, calls follow the shape of the dose curve; as a rule, active = well fitted curve in the direction sought with a large enough effect; inconclusive = small, poorly fitted or top-dose-only effect, or another doubt; inactive = no such curve, though single readings can be large; an effect the other way counts as inactive or inconclusive. Unless noted, % is scaled to controls: 0 for no effect and ±100 for the full control effect.

Screening CC(=O)N(C1=C(N)C(=O)c2ccccc2C1=O)C(C)C returned Coupling enz -43.1*, Eya2 phos inh 0.9%, USP1 inh inconclusive, USP2a inh 10.1%, PI4K2A inh -9.0 and GALK inhibitor 0.0%.
For O=C(c1ccco1)[C@@H]1[C@@H]2C(=O)N(c3ccccc3)C(=O)[C@@H]2C2c3ccccc3C=CN21 (some centres undefined) the results were Coupling enz -47.3*, Eya2 phos inh 1.7%, USP1 inh 10µM*, USP2a inh 10.6%, PI4K2A inh inconclusive and GALK inhibitor -1.5%.
`COc1cc(/C=C2\C(=O)N(c3ccc(S(N)(=O)=O)cc3)N=C2C)ccc1OC(=O)c1ccco1` gave Coupling enz -4.2, Eya2 phos inh 0.5%, USP1 inh inconclusive, USP2a inh 1.7%, PI4K2A inh -52.2* and GALK inhibitor -5.5%.
For CC(Nc1cc(N2CCN(S(=O)(=O)N(C)C)CC2)ccc1[N+](=O)[O-])c1ccccc1 (centres undefined) the results were Coupling enz -34.0*, Eya2 phos inh -2.1%, USP1 inh -25.0%, USP2a inh 4.0%, PI4K2A inh 0.6 and GALK inhibitor -1.3%.
Screening COc1ccccc1N1CSC2=C(C#N)C(c3ccc(SC)cc3)CC(=O)N2C1 (centres undefined) returned Coupling enz -37.8*, Eya2 phos inh -1.6%, USP1 inh -7.4%, USP2a inh -0.6%, PI4K2A inh -16.7 and GALK inhibitor 0.9%.
COC(=O)[C@]12C[C@H](CC(=O)N3CCN(C(=O)c4ccco4)CC3)C(=O)N(CCc3ccc(OC)c(OC)c3)C1=C[C@H](COCc1ccccc1)O[C@@H]2C was read as PI4K2A inh 1.6.
CCOC(=O)c1c(NC(=O)/C=C/C(=O)O)sc(C)c1-c1ccc(C(C)(C)C)cc1 was read as Coupling enz 13.9, Eya2 phos inh -6.4%, USP1 inh 31.6µM*, USP2a inh -10.9%, PI4K2A inh -23.6 and GALK inhibitor -12.5%.
`CCOc1ccc(/C=C/c2nc3ccccc3n2S(=O)(=O)c2cccc(Cl)c2)cc1` gave USP1 inh -2.9% and PI4K2A inh -70.1*.
`Cc1ccc(S(=O)(=O)N2CCN=C2SCc2ccccc2)cc1` gave Coupling enz -35.1*, Eya2 phos inh -0.9%, USP1 inh -20.4%, USP2a inh 0.4%, PI4K2A inh 1.6 and GALK inhibitor -0.7%.
C=CC(=O)Nc1cc2c(Nc3ccc(F)c(Cl)c3)ncnc2cc1OCCCN1CCOCC1 was read as PI4K2A inh -2.2.
Screening CO[C@@H]1COC(=O)[C@H]2CCCN2C(=O)[C@@H](C)COC(=O)C/C=C\[C@H]1C returned Coupling enz -0.1.
CCOC(=O)C1=C(Cc2ccc(OC)cc2)C(=O)c2ccccc2C1=O was read as Coupling enz -56.2*, Eya2 phos inh 10.5%, USP1 inh inconclusive, USP2a inh 8.9%, PI4K2A inh -0.6 and GALK inhibitor 1.5%.
For Cc1cc(C)c(N(Cc2ccccc2)S(=O)(=O)c2ccc(OCCNC(=O)c3cc4ccccc4o3)cc2)c(C(=O)NO)c1 the results were Coupling enz 4.0.
Screening N[C@@H](CCC(=O)N[C@@H](CS)C(=O)NCC(=O)O)C(=O)O returned PI4K2A inh inactive.
`Oc1sc(C=Nc2ccc(F)cc2)c2ccccc12` gave Coupling enz 4.8, Eya2 phos inh 35.3%, USP1 inh 31.6µM*, USP2a inh 10.0%, PI4K2A inh -0.8 and GALK inhibitor 0.0%.
For Oc1ccc(/C=N/N2CCOCC2)c(O)c1O the results were Coupling enz -47.9*, Eya2 phos inh 10.4%, USP1 inh inconclusive, USP2a inh 2.9%, PI4K2A inh -0.9 and GALK inhibitor 8.5%.
`COc1ccc(CNc2ncnc3ccc(-c4cccc(C#N)c4)cc23)c(OC)c1` gave Coupling enz -2.2.
Screening CC(C)OCCCN1C=C2C(=O)C(C)(OC(=O)C3CCCC3)C(=O)C=C2C=C1c1ccsc1 (centres undefined) returned Coupling enz -40.7*.
For O=C1c2ccccc2-c2onc3ccc(N4CCCC4)c1c23 the results were Coupling enz -49.9*, Eya2 phos inh inconclusive, USP1 inh 14.1µM*, USP2a inh inconclusive, PI4K2A inh -17.5 and GALK inhibitor 6.4%.
For O=c1nc(/C=C/c2ccc(-c3ccc(F)cc3)o2)cc(C(F)(F)F)[nH]1 the results were Coupling enz -0.2, Eya2 phos inh -12.6%, USP2a inh 17.3% and GALK inhibitor -2.3%.
NS(=O)(=O)c1cccc2cccnc12 was read as Coupling enz 0.0, Eya2 phos inh -7.2%, USP1 inh -20.0%, USP2a inh -0.8%, PI4K2A inh 5.9 and GALK inhibitor 0.8%.
For CC(=O)Nc1ccc(N/C=C/C(=O)c2ccco2)cc1 the results were Coupling enz -26.0, Eya2 phos inh 10.1%, USP1 inh -17.8%, USP2a inh 0.8%, PI4K2A inh -6.6 and GALK inhibitor 0.9%.
For Oc1ccc(/C=N/NC(=S)Nc2cccnc2)c(O)c1O the results were Coupling enz -63.2*, Eya2 phos inh -3.1%, USP1 inh inconclusive, USP2a inh 0.9%, PI4K2A inh -3.0 and GALK inhibitor -1.7%.
`CCCNC(=O)OC[C@@H]1O[C@H](CCO/N=C(\C)CCN2CCc3nc(-c4ccccc4)c(-c4ccccc4)cc3C2)C=C[C@@H]1Oc1ccc(OC)cc1` gave Coupling enz 1.2.
For Cc1ccc2nc(NC(=S)NC(=O)c3ccco3)sc2c1 the results were Coupling enz -0.7, Eya2 phos inh 9.2%, USP1 inh -15.5%, USP2a inh 1.5% and PI4K2A inh -1.3.
`COc1cccc(NC(=S)N(CCc2c(C)[nH]c3ccc(C)cc23)Cc2cccs2)c1` gave Coupling enz 2.9, Eya2 phos inh -16.1%, USP1 inh -5.9%, USP2a inh -10.1% and PI4K2A inh 0.7.
Screening CCN(CC)c1ccc(C(=C2C=CC(=[N+](CC)CC)C=C2)c2cc(S(=O)(=O)O)ccc2S(=O)(=O)[O-])cc1 returned PI4K2A inh -51.1*.
CO/N=C(/C)CCC(=O)OC[C@@H]1O[C@H](C#Cc2ccccc2)C=C[C@@H]1Oc1ccc(C)cc1 was read as Coupling enz 5.2.
For Cc1cccc(NS(=O)(=O)c2ccc(Br)s2)n1 the results were Coupling enz 2.7, Eya2 phos inh -19.5%, USP1 inh -18.0%, USP2a inh 2.2%, PI4K2A inh 1.9 and GALK inhibitor -5.5%.
`CN(CCC#N)C(=O)COC(=O)c1c2c(nc3ccccc13)/C(=C/c1ccco1)CC2` gave Coupling enz -8.6, Eya2 phos inh 5.9%, USP1 inh inconclusive, USP2a inh 2.0%, PI4K2A inh -52.7* and GALK inhibitor -0.1%.
